KCNQ2 inh: rat KCNQ2 potassium channel inhibitors, primary screen, cell-based, CHO-K1, FluxOR thallium flux, B-score; B-score at 10 µM; AID 2156, 2009; 20 min; stronger effect = lower value; hit rate 1.1% among 310,000;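 active = fluorescence ratio B-score at most minus 3 library SDs, with starting brightness B-score within 2 library SDs, cut at about -5.5 in these data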
Target sequence (O88943 whole entry, looked up): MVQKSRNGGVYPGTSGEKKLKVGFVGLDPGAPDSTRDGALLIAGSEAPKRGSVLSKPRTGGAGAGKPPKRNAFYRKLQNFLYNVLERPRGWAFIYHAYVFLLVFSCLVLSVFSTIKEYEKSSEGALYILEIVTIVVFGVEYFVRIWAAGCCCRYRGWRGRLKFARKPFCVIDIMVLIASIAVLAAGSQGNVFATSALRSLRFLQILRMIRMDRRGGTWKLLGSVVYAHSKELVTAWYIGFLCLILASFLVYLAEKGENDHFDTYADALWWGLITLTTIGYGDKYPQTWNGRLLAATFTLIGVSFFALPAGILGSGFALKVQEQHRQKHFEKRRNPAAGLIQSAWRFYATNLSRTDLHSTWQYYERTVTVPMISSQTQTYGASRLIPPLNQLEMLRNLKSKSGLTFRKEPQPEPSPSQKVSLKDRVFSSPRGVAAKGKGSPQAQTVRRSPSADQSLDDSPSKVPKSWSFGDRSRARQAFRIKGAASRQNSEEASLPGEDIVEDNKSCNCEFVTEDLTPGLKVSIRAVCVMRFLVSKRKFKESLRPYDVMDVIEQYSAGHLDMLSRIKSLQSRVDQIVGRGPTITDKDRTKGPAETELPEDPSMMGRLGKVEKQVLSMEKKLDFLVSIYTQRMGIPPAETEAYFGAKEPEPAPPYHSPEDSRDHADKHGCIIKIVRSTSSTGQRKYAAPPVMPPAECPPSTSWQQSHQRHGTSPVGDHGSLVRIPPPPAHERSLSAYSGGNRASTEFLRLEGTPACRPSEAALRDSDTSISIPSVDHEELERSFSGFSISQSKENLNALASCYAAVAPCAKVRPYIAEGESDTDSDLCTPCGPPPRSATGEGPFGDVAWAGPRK
KCNQ2 enhance: potentiators of rat KCNQ2 potassium channel | AID 2239, 2010 | B-score at 10 µM | CHO-K1 KCNQ2, FluxOR thallium flux fluorescence; stronger effect = higher value | hit rate 0.54% among 310,000;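 active = fluorescence ratio B-score at least 3 SD of library B-scores, with initial fluorescence B-score within 3 of them, cut at about 5.3 in these data; same plate scores as AID 2156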;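 also: B-score of peak minus minimum over baseline fluorescence ratio after K+ and Tl+ stimulus; positive B-score means potentiation of KCNQ2 with more thallium influx and brighter signal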
Numbers without * were called inactive. In the library only some 1.6% were active in any assay of this set; here they are far more common.

How did CC1=Nc2cc(Cl)ccc2Oc2ccccc21 do in these assays?
KCNQ2 inh: inactive; KCNQ2 enhance: 0.01

What do the screens show for `COC(=O)c1ccc(OCCCCN2CC(C)OC(C)C2)cc1` (configuration not stated)?
KCNQ2 inh: inactive

How did Cc1nn(C)c(C(=O)N/N=C/c2cccnc2)c1Cl do in these assays?
KCNQ2 inh: inactive

How did CC(=O)Nc1ccc(S(=O)(=O)NC(C)c2nc(-c3ccccc3)no2)cc1 (configuration not stated) do in these assays?
KCNQ2 inh: inactive

What do the screens show for `Cc1nn(-c2ccc(F)cc2F)c2c1-c1nc(N3CCCC3)ncc1CC2`?
KCNQ2 inh: inactive

What do the screens show for `CCOc1ccc(C(=O)N2CCN(c3cccc(C)c3C)CC2)cc1`?
KCNQ2 inh: -5.8*; KCNQ2 enhance: -5.8

Results for O=[N+]([O-])c1cccc(OCCCN2CCC(Cc3ccccc3)CC2)c1 ?
KCNQ2 inh: -5.7*; KCNQ2 enhance: -5.7

How did Cc1ccccc1NS(=O)(=O)c1cc(C(=O)NCCSC2CCCCC2)ccc1C do in these assays?
KCNQ2 inh: -5.8*; KCNQ2 enhance: -5.8

What do the screens show for `Cc1ccc(OCC(O)CNCc2ccccc2)cc1C` (configuration not stated)?
KCNQ2 inh: inactive

What do the screens show for `Cc1cc(Br)ccc1NC(=O)CN1CCN(c2ccccn2)CC1`?
KCNQ2 inh: inactive

Results for COc1ccccc1N1CCN(C(=O)c2cc(C)oc2C)CC1 ?
KCNQ2 inh: inactive; KCNQ2 enhance: 0.25

What do the screens show for `O=C(NCCC(=O)N1CCc2ccccc21)c1ccccc1Cl`?
KCNQ2 inh: inactive

What do the screens show for `CCN(CC)C(=S)NC(=O)Cc1ccccc1`?
KCNQ2 inh: inactive

Results for O=C(NCC(c1ccco1)N1CCc2ccccc2C1)c1cccc(F)c1 (configuration not stated) ?
KCNQ2 inh: -5.8*; KCNQ2 enhance: -5.8

Results for O=C(NC1=NCCS1)c1ccc(Cl)cc1 ?
KCNQ2 inh: inactive; KCNQ2 enhance: 1

How did Oc1c(Br)cc(Cl)cc1C=Nc1ccccc1Br do in these assays?
KCNQ2 inh: inactive; KCNQ2 enhance: 8.4*

How did Cc1ccc(-n2c(=O)c3sccc3n(CC(=O)N3CCCC3)c2=O)cc1 do in these assays?
KCNQ2 inh: inactive; KCNQ2 enhance: 0.05

What do the screens show for `CCOC(=O)c1ccc(S(=O)(=O)N2CCN(CC3CC=CCC3)CC2)cc1` (configuration not stated)?
KCNQ2 inh: inactive; KCNQ2 enhance: 0.38

Results for COCCn1c(SCC(=O)Nc2cccc(C(=O)OC)c2)nc2ccccc2c1=O ?
KCNQ2 inh: inactive; KCNQ2 enhance: 0.1

How did Cc1ccc(OCC(=O)NCCNC(=O)c2ccncc2)cc1C do in these assays?
KCNQ2 inh: inactive

How did COc1cc(C(C)=O)ccc1OCC(O)CN1CCN(S(=O)(=O)c2ccccc2)CC1 (configuration not stated) do in these assays?
KCNQ2 inh: inactive

What do the screens show for `Cc1ccc(C)c(Oc2ccc(S(=O)(=O)N3CCN(C)CC3)cn2)c1`?
KCNQ2 inh: inactive

What do the screens show for `Cc1ccc2c(c1)N(C(=O)CCC(=O)NCc1cccc(Br)c1)CC(C)O2` (configuration not stated)?
KCNQ2 inh: -7*; KCNQ2 enhance: -7

What do the screens show for `Oc1ccc2ccccc2c1CNc1ccc(Br)cc1`?
KCNQ2 inh: inactive

Results for Cc1cc(C(=O)NC2CC(C)(C)Cc3c2cnn3-c2ccccc2C)c(C)o1 (configuration not stated) ?
KCNQ2 inh: -5.7*; KCNQ2 enhance: -5.7

Results for COc1ccccc1C(=O)NCCOc1ccc(C(C)(C)C)cc1 ?
KCNQ2 inh: -5.8*; KCNQ2 enhance: -5.8

What do the screens show for `CC(=O)N(Cc1ccc(Br)cc1)c1cccc(C)c1C`?
KCNQ2 inh: -6.5*; KCNQ2 enhance: -6.5

What do the screens show for `CCc1cccc(CC)c1NC(=O)c1cc(CN2C(=O)c3ccccc3C2=O)ccc1OC`?
KCNQ2 inh: -8*; KCNQ2 enhance: -8

What do the screens show for `CCN(CC)S(=O)(=O)c1cccc(NC(=O)COc2ccc(C#N)cc2OC)c1`?
KCNQ2 inh: inactive; KCNQ2 enhance: 7.5*

Results for CCN(CC(=O)Nc1ccccc1OC)C(=O)CCOc1ccc(C(C)(C)C)cc1 ?
KCNQ2 inh: -6.3*; KCNQ2 enhance: -6.3

What do the screens show for `O=C(CCCOc1ccccc1)Nc1nnc(C2CCCO2)s1` (configuration not stated)?
KCNQ2 inh: inactive

How did COc1ccc(C(=O)CC(=O)C(=O)Nc2ccc(Cl)cc2)cc1 do in these assays?
KCNQ2 inh: inactive

Results for CCN(Cc1ccccc1)C(=O)c1cc(-c2ccc(OC)c(OC)c2)nc2ccccc12 ?
KCNQ2 inh: -6.4*; KCNQ2 enhance: -6.4

Results for COc1cc(-c2nc(C(=O)NCC3CCCO3)cc3c2[nH]c2ccccc23)cc(OC)c1OC (configuration not stated) ?
KCNQ2 inh: -6.7*; KCNQ2 enhance: -6.7

How did O=C(c1cccc(Br)c1)N1CCN(c2cnn(-c3ccccc3)c(=O)c2Cl)CC1 do in these assays?
KCNQ2 inh: inactive; KCNQ2 enhance: 0.89

What do the screens show for `CCn1cc(C(=O)O)c(=O)c2cc(F)c(N3CCN(C(=S)NC(=O)c4cc(OC)cc(OC)c4)CC3)cc21`?
KCNQ2 inh: inactive; KCNQ2 enhance: 1.6

What do the screens show for `COCCNC(=O)CSc1ccc(C)cc1`?
KCNQ2 inh: inactive; KCNQ2 enhance: 0.69

Results for COC(=O)c1ccc(-n2c(C)ccc2-c2ccccc2)cc1 ?
KCNQ2 inh: -6.6*; KCNQ2 enhance: -6.6

Results for COc1ccc(-c2cc(C(=O)Nc3cccc(Cl)c3)no2)cc1 ?
KCNQ2 inh: inactive

How did CC1(C)C(=O)OC(C(=O)c2ccccc2)C(C)(C)C1=O (configuration not stated) do in these assays?
KCNQ2 inh: inactive

Results for COc1ccc(OCC(=O)Nn2c(-c3cccc(OC)c3)nc3ccccc3c2=O)cc1 ?
KCNQ2 inh: inactive

What do the screens show for `COc1ccc(Cc2c(C)nc(N)nc2Cl)cc1`?
KCNQ2 inh: inactive; KCNQ2 enhance: 1.2

Results for O=C(Nc1ccc(Cl)cn1)C1COc2ccccc2O1 (configuration not stated) ?
KCNQ2 inh: inactive

What do the screens show for `CSCCC(NS(=O)(=O)c1ccccc1F)C(=O)OCc1ccccc1Cl` (configuration not stated)?
KCNQ2 inh: -6.2*; KCNQ2 enhance: -6.2

Results for Cc1c(CCOC(=O)C23CC4(C)CC(C)(CC(C)(C4)C2)C3)sc[n+]1CC(=O)c1ccccc1 ?
KCNQ2 inh: inactive

How did CCN1C(=O)/C(=C/c2c(C)nn(C)c2C)SC1=S do in these assays?
KCNQ2 inh: inactive; KCNQ2 enhance: 0.15

Results for CCCc1cc(=O)oc2cc(OC(C)C(=O)NCC3CCC(C(=O)O)CC3)c(Cl)cc12 (configuration not stated) ?
KCNQ2 inh: inactive

Results for C=CCn1c(=O)c(C(=O)Nc2ccccc2C)c(O)c2ccccc21 ?
KCNQ2 inh: -6.1*; KCNQ2 enhance: -6.1
